Screening results as filed in PubChem.
HepG2 viability = counter-screen for TGF-b inhibitors: cytotoxicity in HepG2 cells; HepG2 CAGA-GFP viability, ATP luminescence, 18 h; Potency, µM (highest dose often 46.1 µM), for inactives: at the top dose activity change, negative = cytotoxicity, hits mostly cytotoxic; 410,000 tested, 0.76% active
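HepG2 CAGA-GFP cells (1000/well, DMEM with 1% FBS) received compound, then TGF-beta at 500 pg/mL final, and were incubated 18 hours at 37 degrees C. Viability was read by CellTiter-Glo luminescence. Media-only wells were set as complete cell-killing and DMSO as no toxicity.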
HTT cytoprotect = Huntington cell model cytoprotection by ATP luminescence; AID 1471; Potency, µM (titrated, usually from 56.4 µM), without a hit: cytoprotection (ATP increase), usual class: activators; PC12 HTT-Q103 induced, cytoprotection, ATP luminescence, 40 h; 230,000 tested, 0.14% active; note: % of control where 0% means no effect; nearly all actives have a fitted effect of over 45% in size
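Compounds added alongside 100 nM tebufenozide, which induces toxic Q103 huntingtin exon 1-GFP in stable PC12 cells; surviving cells quantified by luminescent ATP measurement. Medium: phenol red-free DMEM, 5% equine and 5% calf serum.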
ATXN2 expr inh = reduces ATXN2 reporter expression in HEK-293 cells; HEK-293 ATXN2-luciferase reporter, luminescence, 24 h; Potency, µM (series often up to 57 µM), inactives show at the highest dose activity change, negative = inhibition, usual class: inhibitors; 360,000 tested, 0.72% active; note: % is set by controls: 0 for no effect and ±100 for the full control effect; nearly all actives have a fitted effect of over 55% in size
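qHTS (up to 57 uM final) was run with 24 h compound exposure of reporter cells at 37 °C. Each well was multiplexed: SteadyGlo luminescence measured ATXN2-luciferase expression after a fluorogenic Gly-Phe-AFC viability readout (25 uM final).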
S2 tox = cell viability loss in ATXN counter-screen | AID 651635 | 400,000 tested, 0.49% active | Potency, µM (series often up to 56.7 µM), hits mostly cytotoxic | S2 cells (HEK-293 line with an ATXN2-luciferase reporter) viability, CellTiter-Fluor protease fluorescence, 24 h; note: nearly all actives have a fitted effect of over 40% in size
TGFb SMAD3 inh = inhibitors of TGF-b signaling. HepG2 CAGA-GFP TGF-b/SMAD3 reporter, GFP fluorescence, 18 h; TGF-beta stimulated, 500 pg/mL final. Potency, µM (highest dose often 46.1 µM), without a hit: at the top dose activity, negative = inhibition, actives largely listed as inhibitors. 410,000 tested, 1.2% active; note: % is set by controls: 0 for no effect and ±100 for the full control effect; nearly all actives have a fitted effect of over 65% in size
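GFP signal (ex488/em500-530) from TGF-beta-stimulated HEPG2 CAGA-GFP cells, 500 pg/mL final, 18 h at 37 degrees C in DMEM plus 1% FBS, normalized to unstimulated and DMSO-stimulated controls.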
HTT aggregate = inhibitors of mutant huntingtin aggregate formation in PC12 cells. PC12 HttQ103-GFP aggregates, Acumen cytometry, 40 h. Potency, µM (titrated, usually from 46.1 µM), for the others: at the top dose activity change, negative = inhibition, most hits filed as inhibitors. 220,000 tested, 1.1% active. AID 1688; note: % is set by controls: 0 for no effect and ±100 for the full control effect; nearly all actives have a fitted effect of over 60% in size
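Using laser scanning cytometry, GFP-positive aggregates were counted after lysis of PC12 cells induced with 100 nM tebufenozide to express HTT exon 1 Q103–GFP. Compounds were tested in titration.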
* hit, by the source's call; i = inactive; ? = inconclusive; · = not tested or not shown; ! = a repeat was not active; [ ] = dose if it differs, or a comment. Shown are actives, neighbours in structure and some others; about 2.8% of the full set was active somewhere. Calls come from the whole dose curve; as a rule, active = well fitted curve in the direction sought with a large enough effect; inconclusive = small, poorly fitted or top-dose-only effect, or another doubt; inactive = no such curve, though single readings can be large; an effect the other way counts as inactive or inconclusive. Potency is the fitted concentration of half-maximal effect.

SMILES	HepG2 viability	HTT cytoprotect	ATXN2 expr inh	S2 tox	TGFb SMAD3 inh	HTT aggregate
COc1ccc(-c2cc(CNC(=O)CCl)on2)cc1	3%	-41%	14%	·	-5%	18µM*
O=C(CNC(=O)c1ccccc1Br)N/N=C/c1cc(Br)ccc1O	-8%	-152%	10µM*	i	-17%	3.5µM*
Cc1ccc(NC(=O)Cc2coc3ccc(C(C)C)cc23)c(C)c1	-43%	·	-10%	i	?	·
Cc1ccnc(NC(=O)c2ccc([N+](=O)[O-])s2)c1	-104%	·	-33%	i	13µM*	·
CCN1C(=O)c2ccccc2Sc2ccc(NC(=O)c3ccc(Cl)cc3)cc21	0%	·	2%	i	-34%	·
CCCCCC(O)/C=C/C=C\CCCCCCCC(=O)O (stereo unspecified)	·	4%	·	·	·	·
CC(C)C(=O)NCC1CCC2(CCN(Cc3ccc(-c4cccc(Cl)c4)o3)CC2)O1 (stereo unspecified)	·	·	·	i	·	·
CC[N+](CC)(CC)CCOc1ccc(/C=C/c2ccccc2)cc1	0%	-50%	18µM*!	?	-9%	·
CN(C)CCOc1ccc(-c2c(-c3ccccc3)sc3ccccc23)cc1	-108%	·	20µM*	?	?	·
CCc1cc(C(=O)c2ccc(OC)cc2)c(N)s1	-8%	·	1%	i	-27%	0.11µM*
O=C(CN1CCCC1)Nc1ccc(-c2nc3cc(NC(=O)CN4CCCC4)ccc3o2)cc1	-36%	-52%[10 µM]	?	13µM*	?	?
CCN(CCN(C)C)C(=O)C1CCN(S(=O)(=O)c2c(C)noc2/C=C/c2ccccc2F)CC1	16µM*!	·	·	?	?	·
O=C1OC2(c3cc(Br)c(O)c(Br)c3Oc3c2cc(Br)c(O)c3Br)c2c(Cl)c(Cl)c(Cl)c(Cl)c21	·	-79%	·	·	·	·
CCC(=O)NC(c1ccco1)c1cc(Cl)c2cccnc2c1OC (stereo unspecified)	-3%	·	1%	i	?	·
CC[C@H](NC(=O)[C@H](C)NC)C(=O)N1C[C@@H](O)C[C@H]1Cc1c(-c2[nH]c3cc(F)ccc3c2C[C@H]2C[C@H](O)CN2C(=O)[C@H](CC)NC(=O)[C@H](C)NC)[nH]c2cc(F)ccc12	·	·	-6%	·	·	·
O=C(NCC(c1ccco1)S(=O)(=O)c1ccc(Cl)cc1)c1ccc(C(F)(F)F)cc1 (stereo unspecified)	-17%	·	·	·	16µM*	·
C=CCNc1nc2c(c(=O)n(C)c(=O)n2C)n1CCCCCC	-1%	-42%[10 µM]	-22%	i	-12%	?
C#CCN(C[C@@H]1[C@@H](OC(=O)NCC2CCCCC2)[C@@H](OC(=O)NCC2CCCCC2)Cn2c(=O)ccc(=O)n21)S(=O)(=O)c1ccc(C)cc1	-87%	·	3.5µM*	3.5µM*	7.1µM*	·
Cc1ccc(S(=O)(=O)/N=C2\C(=O)c3ccccc3C([O-])=C2n2cc[n+](CCC(C)C)c2)cc1	7.1µM*	-93%	?	i	4µM*	?
N#C/C(=N\Nc1cccc([N+](=O)[O-])c1)C(=O)c1ccc(Br)cc1	-39%	·	9.5µM*	?	6.3µM*	1.8µM*
COC(=O)c1sc2nc(C)cc(C)c2c1N	8%	-20%[10 µM]	9%	i	6%	-16%[9.22 µM]
COc1ccccc1-c1cc2c(c(OC)c1)OCCN(C(=O)Cn1nc(-c3ccccc3)c3ccccc3c1=O)C2	·	·	·	i	·	·
CC(C)Oc1ccc(C(=O)NCC2Cc3cc(F)cc(-c4cnccn4)c3O2)cc1 (stereo unspecified)	·	·	·	i	·	·
O=C(O)/C=C\C(=O)Nc1ccc2c(c1)C(=O)c1cc(F)ccc1-2	·	-7%[10 µM]	·	·	·	·
CCOC(=O)C1CCN(C2=C(NS(=O)(=O)c3ccc(Br)cc3)C(=O)c3ccccc3C2=O)CC1	-101%	·	·	18µM*	18µM*	·
SMILES	HepG2 viability	HTT cytoprotect	ATXN2 expr inh	S2 tox	TGFb SMAD3 inh	HTT aggregate
CCOc1cccc(CNCCO)c1OCc1ccc(Cl)cc1Cl	-86%	12%[10 µM]	-31%	?	?	-3%
CCc1sc(-c2cc3cccc(OC)c3oc2=O)nc1-c1cc(C)ccc1C	-10%	·	·	·	12%	·
c1ccc2nc(-c3ccncc3)ccc2c1	3%	-29%	46%	i	-19%	-7%
CCN(CC)C(=O)Cn1c(=O)n(CCCCCC(=O)Nc2ccccc2)c(=O)c2sccc21	3.2µM*!	-11%[10 µM]	7%	i	?	3%
Cc1ccc(S(=O)(=O)N2CCN(c3nc(-c4ccc(CN5CCOCC5)s4)nc4ccccc34)CC2)cc1	3%	·	·	·	4%	·
CCOc1ccc(-c2cc(C(=O)NCCCn3ccnc3)c3ccccc3n2)cc1	-15%	-84%	-10%	?	-1%	6%
COc1ccc(-c2nc3ncccc3n2O)cc1	14µM*	·	26%	i	-4%	·
O=c1c(-c2ccc(O)cc2)coc2cc(O)cc(O)c12	-6%	-81%	93%	i	28%	2%
O=C(NNC(=O)C(c1ccccc1)c1ccccc1)c1ccccn1	-21%	10%[10 µM]	?	i	?	10µM*
Cc1nc2c(-c3ccccc3)c[nH]n2c(=O)c1Cc1ccccc1	-17%	-150%	53%	i	2%	7.1µM*
CCOc1ccccc1CNC(=O)Cn1nc(C)c2c(C)n(-c3ccc(C)cc3)nc2c1=O	-44%	·	·	?	5µM*	·
O=C(C#Cc1ccccc1)c1ccccc1	13µM*	·	·	?	10µM*	·
COc1ccc(-c2coc3ccc(O[C@@H]4O[C@@H](COC(C)=O)[C@@H](OC(C)=O)[C@@H](OC(C)=O)[C@H]4OC(C)=O)cc3c2=O)cc1	·	-38%	·	·	·	·
C=CC[n+]1c(-c2ccc(Cl)cc2Cl)csc1Nc1ccc(NC(C)=O)cc1	22µM*	-74%	?	?	?	?
CC(NC(=O)c1cc(F)ccc1F)c1nnc2n1CCN(Cc1ccccc1O)CC2 (stereo unspecified)	·	·	·	i	·	·
